# This is a sample that favours compounds with a hit; in the whole collection about 3.9% have one here.
# Vc quorum ag – inducers of Vibrio cholerae quorum light production without autoinducers. 350,000 tested, 0.16% active. V. cholerae BH1578 lux reporter, luminescence, 6 h. activation, % at 18.7 µM; in the data active means activation mostly above about 9.7%, no sharp cut-off; inconclusive means no clear call, values can overlap the other calls; inactive means mostly below about 3.7%
# BoNT-A LC inh2 – BoNT A light chain protease inhibition; multiplex microsphere protease substrate cleavage, flow cytometry; 360,000 tested, 0.17% active; inhibition, % at 10 µM
# Autofluor counter – counter-screen for toxin protease inhibitors: compound fluorescence. compound autofluorescence counterscreen, microsphere flow cytometry; hits give high values. fluorescence intensity (no concentration beside the values). 360,000 tested, 3.1% active. AID 624483; in the data active means fluorescence intensity above about 16000; inconclusive means no clear call, values can overlap the other calls
# Anthrax LF inh2 – blocks Bacillus anthracis lethal factor protease. 360,000 tested, 0.12% active. multiplex microsphere protease cleavage assay, LF. inhibition, % at 10 µM. P15917
# BoNT-F LC inh – blocks Botulinum neurotoxin F light chain protease. Multiplex microsphere protease cleavage assay, flow cytometry. inhibition, % at 10 µM. 360,000 tested, 0.22% active; in the data active means inhibition above about 35%, passing the limit was not always enough; inconclusive means no clear call, values can overlap the other calls
# MazEF act – MazEF (E. coli) toxin RNase activation. P0AE70. FAM/BHQ RNA-DNA oligo cleavage fluorescence, 5 h. activation, % at 20 µM. 350,000 tested, 0.32% active; in the data active means activation above about 50%
# A number is an active result; 0 = inactive; ? = inconclusive; - = not tested or not shown. Unless noted, no stated cut-off is given here; in the data, active means inhibition above about 30%; inconclusive means no clear call, values can overlap the other calls; inactive means below that.
SMILES,Vc quorum ag,BoNT-A LC inh2,Autofluor counter,Anthrax LF inh2,BoNT-F LC inh,MazEF act
CC(C)C(=O)N1CCC(n2nccc2NC(=O)CCc2ccccc2)CC1,0,0,0,0,0,0
O=C(Nc1cccnc1)c1noc2c1CCCC2,0,0,26961,0,0,0
O=[N+]([O-])c1cc(C(F)(F)F)ccc1NCC1CCCO1 (centres undefined),0,0,0,0,?,92
O=S(=O)(Nc1ccc(Cc2ccncc2)cc1)c1ccc(Br)s1,0,0,16939,0,0,0
OCCNc1nc(Nc2ccc(Br)cc2)nc2ccccc12,-,-,-,-,-,0
COc1ccc(C)cc1N(C(=O)c1snc(C(N)=O)c1N)C(C(=O)NC1CCCCC1)c1ccc(C)o1 (centres undefined),0,0,0,0,0,0
Cc1sc2nc(SCC(=O)NCCOCCO)n(C)c(=O)c2c1C,0,0,21931,0,0,0
O=c1c2ccccc2nc(-c2ccoc2)n1-c1ccccc1,0,?,20668,0,0,0
COC(=O)C1=C(C)OC(N)=C(C#N)C1c1cc(OC)c(OCC(N)=O)cc1Cl (centres undefined),0,?,23456,0,0,0
COc1ccc(CC(=O)Nc2ccc(S(=O)(=O)Nc3ncccn3)cc2)cc1OC,0,0,0,0,0,0
OC(CC1CC12c1ccccc1-c1ncccc12)(c1ccccc1)c1ccccc1 (centres undefined),0,0,0,0,0,0
O=C(COC(=O)c1cn(-c2ccccc2)nc1-c1ccccc1)c1cccc([N+](=O)[O-])c1,0,0,16553,0,0,0
CCc1ccc(CNCCNCC(C)O)cc1 (centres undefined),0,0,21353,0,0,0
COc1ccccc1-c1noc(-c2ccccc2C(=O)Nc2cccnc2)n1,0,0,22521,0,0,0
Cc1ccc(OCCNC(=O)Cn2cnc3c(=O)n(C)c(=O)n(C)c32)cc1C,0,0,22531,0,0,0
COc1ccccc1CCC(=O)N(C)CC(=O)Nc1ccc(Cl)c(C(F)(F)F)c1,0,0,0,0,0,0
CCOC(=O)c1c(C)n(C)c2ccc(O)c(CN(C)C)c12,0,0,0,0,0,0
CCCNC(=O)C1(C)CCCN(CCC(=O)c2ccccc2)C1 (centres undefined),0,0,0,0,0,-
Cc1ccc(C2=N/C(=C/c3cccs3)C(=O)N2Nc2ccccc2)cc1,0,80,0,58,43,0
CN1OC[C@@H]2CN3C(=O)N(c4ccccc4)c4ccccc4[C@@H]3C[C@@H]21,-,0,0,0,0,-
CC(O)CNCCNCc1cccs1 (centres undefined),0,0,0,0,0,0
COC(=O)C1CCN(C(=O)c2ccc(Cl)c(S(=O)(=O)NCc3cccnc3)c2)CC1,0,?,23363,0,0,0
CC(=O)Nc1ccc(N=c2cc([N+](=O)[O-])cc(Cl)n2O)cc1,0,0,0,0,0,0
O=C1c2ccccc2C(c2nnnn2-c2ccc3c(c2)OCCO3)N1CCCn1ccnc1 (centres undefined),-,0,0,0,0,-
O=C(Nc1ccc2c(c1)OCCO2)C(c1ccnc2ccccc12)N1CCN(C/C=C/c2ccccc2)CC1 (centres undefined),-,0,0,0,0,-
SMILES,Vc quorum ag,BoNT-A LC inh2,Autofluor counter,Anthrax LF inh2,BoNT-F LC inh,MazEF act
CCN(CC)c1ccc(/C=C/C(=O)C2C(=O)C=C(C)OC2=O)cc1 (centres undefined),0,70.0,66487,73.0,154.2,0
O=C1CC(C(=O)N2CCN(c3ccccc3O)CC2)CN1Cc1ccccc1 (centres undefined),0,0,?,0,0,0
COc1ccc(NC(=O)Nc2ccc3c(c2)CCC3)c(OC)c1,0,0,0,0,0,57
O=S(=O)(Nc1ccc(Cc2ccncc2)cc1)c1ccc(Cl)s1,0,0,0,0,0,0
O=[N+]([O-])c1ccc2nccn2c1,0,0,24475,0,0,0
COc1c(C)cc(S(=O)(=O)N2CCCC2)c(C)c1C,0,0,17139,0,0,0
Cc1cc(NC(=O)Cn2nnc3sc4c(c3c2=O)CCC(C(C)(C)C)C4)no1 (centres undefined),0,?,24311,0,0,0
Cc1ccc(C2CC(=O)Nc3sc(C(N)=O)c(N)c32)cc1 (centres undefined),0,0,21762,0,0,0
CCN(CC)c1ccc(NC(=O)Cn2nnc(-c3cccc(OC)c3OC)n2)c(C)c1,0,0,20991,0,0,0
CC(C(=O)NC1C(=O)N2C(C(=O)O)=C(CSc3nnnn3C)CSC12)n1cc(Br)cn1 (centres undefined),0,0,0,0,0,0
CC1CCC(C(=O)c2c(O)c3ccccc3oc2=O)CC1 (centres undefined),0,0,20872,0,0,0
CC(C)[C@@H]1Cc2[nH]n(C)c(=O)c2[C@H](c2ccc(Cl)cc2)O1,-,0,0,0,0,-
CCOc1ccc(C)cc1S(=O)(=O)N1CCCCC1,0,?,21517,0,0,0
COc1ccc(Cc2nc3ccc(S(=O)(=O)N4CCOCC4)cc3[nH]2)cc1OC,0,0,24349,0,0,0
Cc1ccc(Cn2c(=O)c3ccccc3n3c(SCC(=O)N4CCCCC4C)nnc23)cc1 (centres undefined),0,?,19920,0,0,0
COC(=O)/C(C#N)=C/c1c(-c2ccccc2)nc2n1CCS2,0,0,0,0,0,0
Cc1nnc(SCCn2c(N3CC(C)CC(C)C3)nc3c2c(=O)[nH]c(=O)n3C)s1 (centres undefined),0,0,23049,0,0,0
O=c1[nH]c(O)c(/C=C2\C=Nc3ccc(OCc4ccccc4)cc32)c(=O)[nH]1,0,0,0,0,?,847
CC(=O)Oc1ccc(N2C(=O)CCC2=O)cc1,-,0,0,0,?,0
O=C(CSCc1ccccc1)NCc1ccc2c(c1)OCO2,0,0,0,0,0,0
Cc1ccccc1C(=O)NCCc1nnc(SCC(=O)Nc2nc(-c3ccccc3)cs2)n1C,0,?,20936,0,0,0
O=C(CCC1CCCCC1)Nc1ccccc1-c1ccccc1,0,?,21102,0,0,0
COc1ccc2nc(SCC(=O)Nc3cc(C)on3)c(C#N)cc2c1,0,0,0,0,0,0
CCOC(=O)C1=C(Cn2cnc3ccccc32)NC(=O)NC1c1cc(C)ccc1C (centres undefined),0,0,0,0,0,0
Cc1ccccc1OCC(O)Cn1c(SC(C)C)nc2c1c(=O)[nH]c(=O)n2C (centres undefined),0,0,0,0,0,0
CNC(=S)N1N=C(c2ccc(Br)cc2)CC1c1ccc(Br)cc1 (centres undefined),0,0,21159,0,0,0
CN(C)C(=O)N1CCCC(C(=O)NCCc2ccccc2)C1 (centres undefined),0,0,24323,0,0,0
Cc1ccc(-c2nnc(SCC(=O)CC(=O)Nc3ccccc3)n2-c2ccccc2)cc1,0,0,21966,0,0,0
O=C(NCC(O)c1nc2ccccc2[nH]1)c1cc([N+](=O)[O-])ccc1F (centres undefined),-,0,0,0,0,-
CCCNC(=O)C(Sc1ccccc1)c1ccccc1 (centres undefined),0,0,0,0,0,0

# Assay outcomes deposited in PubChem BioAssay by several laboratories.
